The campaign covered roughly 48,000 compounds. About 13,000 (27%) showed an effect of 50% or more. Some of the results follow.

For the test, the system named is Wolbachia pipientis. Description: Anti-Wolbachia Cell-Based Screen. The test is classed as functional. Set-up: scale not given: in the data most compounds retested in dose-response had high values. As to conditions: 5 µM.
Turning to `O=C(CC(F)(F)F)NC(c1ccc(Cl)cc1)c1ncon1` (stereo not given), the “Percent Effect” value was 11.91%.

For the compound `CC(C(=O)N1CCN(c2cnccn2)CC1)n1cncn1` (stereo not given), the “Percent Effect” value was -0.9189%. Consider `COCC1CN(c2ccc(C)nn2)Cc2cnn(CC3CCOCC3)c21.O=C(O)C(F)(F)F.O=C(O)C(F)(F)F` (stereo not given), for which the “Percent Effect” value is 113.1%. Next, `CCCc1n[nH]c(C2CN(C(=O)c3cc(F)ccc3OC)CCO2)n1` (stereo not given): -4.099%; `COCC(=O)N[C@H](C(=O)NC(C)c1cc(C)ccc1C)C(C)C` (stereo not given in full): -5.803%; `O=C(NC1CC1)N1CCC2(CC1)C(=O)NCCN2Cc1ccccc1.O=C(O)C(F)(F)F`: -18.73%. In the case of `Cc1occc1C(=O)NCC(O)c1ccc(Cl)s1` (stereo not given) it was -1.514%; in that of `CC(=O)c1cc2ncc(C(=O)NC3CCCCC3)cc2[nH]1`, 114.6%; in that of `O=C(NCc1ccco1)c1cccc(CN2CCCC2CO)c1` (stereo not given), -23.86%. In the case of `CN(Cc1cnccn1)c1cncc(Br)c1`, the “Percent Effect” value is on record as 109.1%. Take `CC(NCc1c(C(C)C)nn(C)c1N(C)C)C(=O)NC1CCCC1.Cl` (stereo not given): the “Percent Effect” value was -15.88%. Take `Cl.Cn1nc(C2CCCN(Cc3ccc(F)c(F)c3)C2)c2nccnc21` (stereo not given): the “Percent Effect” value was found to be 94.15%.

For the compound `Cc1ccc(C(=O)NCCNS(C)(=O)=O)c(=O)[nH]1`, the “Percent Effect” value is listed as 2.203%. On to `CN(C)C(=O)C1CCc2nnc(C(C)(C)C)n21` (stereo not given), for which the “Percent Effect” value turned out to be 107%.

As for `CC(=O)N1C[C@@H](F)[C@@H](OCc2nc3cc(C)c(C)cc3[nH]2)C1`, the “Percent Effect” value was -18.48%. Consider `CC(C)(C)c1n[nH]cc1CNCC1CCN(C2CC2)C1.Cl` (stereo not given), for which the “Percent Effect” value turned out to be 3.787%. `COCC1CN(Cc2sccc2C)Cc2nnn(CC3CC3)c21.O=C(O)C(F)(F)F` (stereo not given): the “Percent Effect” value is given as 8.391%. On to `CC(NC(=O)NCCCn1ccnc1)c1ccc2c(c1)CCC(=O)N2` (stereo not given), for which the “Percent Effect” value was -10.33%. Turning to `Cc1ccc(C(=O)NCCCNS(C)(=O)=O)c(=O)[nH]1`, the “Percent Effect” value is given as 10.14%. `Cc1ccc(CNc2ccc(N3CCC(CO)CC3)cn2)o1`: the “Percent Effect” value was -69.41%. Turning to `O=C(CCCc1nc2ccccc2[nH]1)N1CCCC(n2cccn2)C1` (stereo not given), the “Percent Effect” value was -6.233%.

In the case of `CCOC(=O)[C@]12CCCN(Cc3ccco3)C[C@H]1CN(S(C)(=O)=O)C2.O=C(O)C(F)(F)F`, the “Percent Effect” value worked out at 113.6%.

Consider `CCN1CCc2cc(-c3cncn3CCNC3CCS(=O)(=O)C3)ccc21.Cl` (stereo not given), for which the “Percent Effect” value is recorded as 103%.

With `COc1cccc(-c2n[nH]c3c2CN(C(=O)c2ccncc2)CC3)c1`, the “Percent Effect” value is given as -11.9%. As to `Cc1nccn1CCCN1CCC2(CCC(=O)N(CC3CC3)C2)CC1`, the “Percent Effect” value turned out to be 94.75%.

With `COCCn1cc(NC(=O)NC(C)c2ccc(Cl)s2)cn1` (stereo not given), the “Percent Effect” value is given as 1.705%. `CCNC(=O)[C@@H]1CCCN1[C@@H](C(=O)NC)C1CC1.Cl`: the “Percent Effect” value is reported as 7.785%. As to `CN(C)C(=O)c1cccc(C2CCN(c3ncccn3)CC2)n1`, the “Percent Effect” value is listed as 135.8%. On to `O=C(O)C(F)(F)F.O=C1NCC[C@]12CN(CC1CCOCC1)C[C@H]2c1ccccc1`, for which the “Percent Effect” value worked out at 108.1%. For the compound `NC(=O)C1CCN(Cn2nc(-c3ccc(F)cc3)oc2=O)C1` (stereo not given), the “Percent Effect” value is given as 1.615%. Take `Cc1cnccc1NC(=O)CCc1ccsc1`: the “Percent Effect” value is listed as -8.034%. On to `CC(C)N(C)Cc1nnc2n1CCCN(S(=O)(=O)C1CC1)C2.O=C(O)C(F)(F)F`, for which the “Percent Effect” value is given as -4.148%. Take `O=C(c1nc(COc2ccc3c(c2)OCO3)no1)N1CCCC1`: the “Percent Effect” value worked out at 8.865%. For the compound `OCC1CCCN1c1cc(NCc2ccsc2)ncn1` (stereo not given), the “Percent Effect” value turned out to be 106%. Next, `CC(CN1CCOCC1)NCc1nncn1C1CCCCC1` (stereo not given): -12.38%; `Cc1noc(C)c1C(=O)Nc1ccc2ncn(CC(C)C)c(=O)c2c1`: 120.5%. As for `Cc1nc(CN2CCCC(Nc3ncnc4c3CCC4)C2)no1` (stereo not given), the “Percent Effect” value is -2.2%. Next, `Cc1cccc(CN2C[C@@H](CN3CCCN(C)CC3)[C@@H](CO)C2)n1`: 16.72%. In the case of `CN1CCC2(C=C(C(=O)N3CCCC3)c3ccccc32)CC1.O=C(O)C(F)(F)F`, the “Percent Effect” value was determined as -7.584%. As for `CC(=O)N1CCC(N2CCOC[C@H]2c2nc(-c3ccncc3)c[nH]2)CC1`, the “Percent Effect” value is recorded as -16.93%. Consider `Cc1noc(C)c1CN1CCOCC12CCN(c1cnccn1)CC2.O=C(O)C(F)(F)F`, for which the “Percent Effect” value worked out at 82.98%. On to `Cc1cccc(C(C)(C)CNC(=O)CN(C)c2cnccn2)c1`, for which the “Percent Effect” value stood at 2.301%. As for `CCc1ccc(C(=O)O)cc1S(=O)(=O)Nc1ccc(=O)n(C)c1`, the “Percent Effect” value is -7.326%. For `Cc1nc(CSCCC(=O)NCc2cccnc2N(C)C)cs1`, the “Percent Effect” value stood at -3.36%.

As to `Cc1nc(-c2cccs2)ccc1C(=O)N1CCN(CCO)CC1`, the “Percent Effect” value is given as -3.936%. Turning to `Cc1cc(C)c(C(=O)N[C@H](C(N)=O)c2ccccc2)c(=O)[nH]1`, the “Percent Effect” value was 4.18%. As to `O=C(NCCN1CCOCC1)c1cc(-c2ccc(Cl)s2)[nH]n1`, the “Percent Effect” value is 11.57%. On to `CCc1c(C)sc2ncnc(N3CC[C@@H](N4CCOCC4)[C@H](O)C3)c12`, for which the “Percent Effect” value is reported as -13.58%. For `COCCn1cnc(-c2cc(C(=O)NC(C)C)c3ccccn23)c1`, the “Percent Effect” value is -8.086%. Next, `O=C(c1cccn1Cc1cccs1)N1CCN(C(=O)C2CC2)CC1`: -0.05599%; `COCCn1ccnc1CN1CCc2[nH]cnc2C1c1ccccn1` (stereo not given): 80.05%. Turning to `COCCn1cncc1Cn1cccc(C(F)(F)F)c1=O`, the “Percent Effect” value is listed as -5.803%. For the compound `CN(C)Cc1cc(CC2(NCc3ccccc3Cl)COC2)no1`, the “Percent Effect” value is listed as -4.538%. For `CCOC[C@H]1CC[C@H]2[C@H](CCN2C(=O)c2ccncc2F)O1.O=C(O)C(F)(F)F`, the “Percent Effect” value is recorded as 0.195%. On to `CNc1nc(N2CCN(C)C(CCO)C2)nc2c1CCC2` (stereo not given), for which the “Percent Effect” value was -12.86%. As for `CN(C)CCCNC(=O)c1cc(Br)c2c(c1)OCCO2`, the “Percent Effect” value was -6.944%. With `Cc1ccc(CC2COCCN(S(C)(=O)=O)C2)nc1` (stereo not given), the “Percent Effect” value is listed as 84.13%.

Consider `Cc1nc(CN(C)C(=O)Nc2cnn(CC3CCCO3)c2)cs1` (stereo not given), for which the “Percent Effect” value is recorded as -5.003%.

With `CO[C@H]1CCN(c2nnc(C)s2)C[C@@H]1Cc1ccccc1.O=C(O)C(F)(F)F`, the “Percent Effect” value is reported as 94.02%.

`COCCN1CCC12CCN(C(=O)c1ccsc1)CC2.O=C(O)C(F)(F)F`: the “Percent Effect” value worked out at -8.3%. Turning to `CCc1nc2ccccc2c(=O)n1CC1(O)CCN(S(C)(=O)=O)CC1.Cl`, the “Percent Effect” value is -5.087%. As to `CN(C1CCCC1)C(C)(C)C(=O)NCCNC(N)=O`, the “Percent Effect” value is -0.4481%.

As to `O=C(NCc1ccncc1)N1CCSCC1CCO` (stereo not given), the “Percent Effect” value was -7.144%.

In the case of `Cn1ccc(CN2CCCC23CCN(Cc2cccc(F)c2)CC3)n1.O=C(O)C(F)(F)F.O=C(O)C(F)(F)F`, the “Percent Effect” value was found to be 121.8%. Turning to `Cc1cccc(CN2CCS(=O)(=O)[C@@H]3CCN(S(C)(=O)=O)CC[C@@H]32)n1.O=C(O)C(F)(F)F`, the “Percent Effect” value was determined as -6.526%.

Source of the values: ChEMBL document CHEMBL3988442, “University of Dundee, Small-Polar-MMV Screening Library” (2021).
